Data on 4 compounds can be found in PubChem BioAssay (NCATS).

Molecules are shown by their SMILES. Records with an inconclusive call do not appear. The source made the active and inactive calls. The call rests on the fitted dose curve; in most records, active means well fitted curve in the direction sought with a large enough effect; inconclusive means small, poorly fitted or top-dose-only effect, or another doubt; inactive means no such curve, though single readings can be large; an effect the other way counts as inactive or inconclusive.

The nature of assay [1]: qHTS of pediatric cancer cell lines to identify multiple opportunities for drug repurposing: Primary screen for SJ-GBM2 cells (AID 1347091). Further: potency means the concentration at half of the fitted maximal effect. The gist of the method: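 Cell viability, CellTiter-Glo luminescence; 500-1,000 cells/well, 8- or 11-point titration, 48 h compound exposure at 37 degrees C, 5% CO2. Controls: DMSO neutral, bortezomib 2.3 µM final as positive.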
The nature of assay [2]: qHTS of pediatric cancer cell lines to identify multiple opportunities for drug repurposing: Primary screen for A673 cells (AID 1347092). Further: nearly all actives have a fitted effect of over 45% in size. Further: potency means the concentration at half of the fitted maximal effect. The gist of the method: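 Luminescence from CellTiter-Glo, taken after 15 min at room temperature, served as the proxy for metabolically active cells following 48 h treatment. Both potency and efficacy were taken from curves fitted to the titration data.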

Assay [3] in a line: qHTS of pediatric cancer cell lines to identify multiple opportunities for drug repurposing: Primary screen for Saos-2 cells (AID 1347097). Further: nearly all actives have a fitted effect of over 40% in size. Further: potency means the concentration at half of the fitted maximal effect. The gist of the method: (§1)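 Primary screen of approved and investigational compounds on cells in growth media at 37 degrees C, 5% CO2. MIPE set at 11-point and NPC set at 8-point dilutions; viability scored by ATP-based luminescence at 48 hours.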

Assay [4] can be described thus: qHTS of pediatric cancer cell lines to identify multiple opportunities for drug repurposing: Primary screen for SK-N-SH cells (AID 1347098). Further: nearly all actives have a fitted effect of over 65% in size. Further: potency means the concentration at half of the fitted maximal effect. The gist of the method: (§2)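 Cells (500-1,000/well) rested 5 h, then received compounds for 48 h; metabolically active cells were measured by CellTiter-Glo luminescence. Final concentrations spanned up to 46 µM (MIPE, 11-point) or 0.59 nM-46 µM (NPC, 8-point) in primary screens, 11-point in follow-ups.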

A short description of assay [5]: qHTS of pediatric cancer cell lines to identify multiple opportunities for drug repurposing: Primary screen for NB1643 cells (AID 1347099). Further: nearly all actives have a fitted effect of over 50% in size. Further: potency means the concentration at half of the fitted maximal effect. The gist of the method: as §1
Assay [6] is described as follows: qHTS of pediatric cancer cell lines to identify multiple opportunities for drug repurposing: Primary screen for OHS-50 cells (AID 1347103). Further: potency means the concentration at half of the fitted maximal effect; nearly all actives have a fitted effect of over 40% in size. The gist of the method:
as §2

Assay [7] can be described thus: qHTS of pediatric cancer cell lines to identify multiple opportunities for drug repurposing: Primary screen for RD cells (AID 1347104). Further: potency means the concentration at half of the fitted maximal effect; nearly all actives have a fitted effect of over 55% in size. The gist of the method:
as §1

Assay [8] in a line: qHTS of pediatric cancer cell lines to identify multiple opportunities for drug repurposing: Primary screen for Rh41 cells (AID 1347108).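 Further: series mostly up to about 46 µM; luminescence drop marks cytotoxic hits; nearly all actives have a fitted effect of over 70% in size.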 Put shortly: as §1
Assay [9] in a line: qHTS of pediatric cancer cell lines to identify multiple opportunities for drug repurposing: Primary screen for U-2 OS cells (AID 1347096). Further: nearly all actives have a fitted effect of over 50% in size. Put shortly: as §2
Assay [10] can be described thus: qHTS of pediatric cancer cell lines to identify multiple opportunities for drug repurposing: Primary screen for LAN-5 cells (AID 1347100). Further: potency means the concentration at half of the fitted maximal effect. The gist of the method:
as §2

A short description of assay [11]: qHTS of pediatric cancer cell lines to identify multiple opportunities for drug repurposing: Primary screen for Rh18 cells (AID 1347102). Further: nearly all actives have a fitted effect of over 65% in size. Further: potency means the concentration at half of the fitted maximal effect. The gist of the method:
as §2

Assay [12] can be described thus: qHTS of pediatric cancer cell lines to identify multiple opportunities for drug repurposing: Primary screen for MG 63 (6-TG R) cells (AID 1347105). Further: nearly all actives have a fitted effect of over 50% in size. Further: potency means the concentration at half of the fitted maximal effect. Put shortly: as §1
A short description of assay [13]: qHTS of pediatric cancer cell lines to identify multiple opportunities for drug repurposing: Primary screen for control Hh wild type fibroblast cells (AID 1347106).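 Further: series mostly up to about 46 µM; a drop in luminescence marks cytotoxicity and a rise apparent proliferation; nearly all actives have a fitted effect of over 55% in size.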 Put shortly:
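Viability after 48 h compound treatment at 37C, 500-1,000 cells/well, read as ATP luminescence with CellTiter-Glo. Primary screens used 11-point (MIPE, 0.78 nM-46 µM) or 8-point (NPC, 0.59 nM-46 µM) final concentrations; follow-up screens used 11-point dilutions.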

Assay [14] can be described thus: qHTS of pediatric cancer cell lines to identify multiple opportunities for drug repurposing: Primary screen for Rh30 cells (AID 1347107). Further: series mostly up to about 46 µM; nearly all actives have a fitted effect of over 75% in size. The gist of the method:
as §2

A short description of assay [15]: qHTS of pediatric cancer cell lines to identify multiple opportunities for drug repurposing: Confirmatory screen for NB1643 cells (AID 1347109). Further: nearly all actives have a fitted effect of over 45% in size. The gist of the method: as §2
Assay [16] can be described thus: qHTS of pediatric cancer cell lines to identify multiple opportunities for drug repurposing: Primary screen for BT-37 cells (AID 1347094). Further: potency means the concentration at half of the fitted maximal effect. Put shortly: as §1
Assay [17] can be described thus: qHTS of pediatric cancer cell lines to identify multiple opportunities for drug repurposing: Primary screen for NB-EBc1 cells (AID 1347095). Further: potency means the concentration at half of the fitted maximal effect. The gist of the method:
as §1

In the case of `CCCS(=O)(=O)Nc1ccc(F)c(C(=O)c2c[nH]c3ncc(Cl)cc23)c1F`, the Potency was 10.5 µM (active) in [1]; 18.7 µM (active) in assay [2]; 11.8 µM (active) in assay [3]; 19.2 µM (active) in [4]; 20.9 µM (active) in assay [5]; 13.7 µM (active) in assay [6]. The Potency in [7] is 18.7 µM (active). Further, the Potency result in assay [8] is “inactive”.

For `Cc1cn[nH]c1`, the Potency entry in [1], in [2], in assay [9], in [3], in assay [4] and in [5] was “inactive” throughout. In addition, the Potency entry in assay [10], in assay [11], in [12], in assay [13], in [14] and in assay [15] was “inactive” each time. Besides, the Potency in [6] is 0.611 µM (active).

`COc1cc(Nc2ncc3c(n2)-c2ccc(Cl)cc2C(c2c(F)cccc2OC)=NC3)ccc1C(=O)O`: the Potency in assay [1] was 0.0209 µM (active); in assay [17], 0.0332 µM (active); in assay [3], 4.69 µM (active); in assay [4] it was 8.57 µM (active); in [5], 13.2 µM (active); in assay [10], 0.0093 µM (active). Besides, the Potency in [11] was 20.9 µM (active); in assay [12], 5.9 µM (active). Moreover, the Potency entry in assay [2], in assay [16] and in assay [13] was “inactive” each time.

In the case of `CS(=O)(=O)Oc1ccc2c(NC(N)=O)c(C(=O)c3ccc(Cl)cc3Cl)oc2c1`, the Potency in assay [1] was 3.32 µM (active); in assay [2], 2.35 µM (active); in assay [16], 3.43 µM (active); in assay [17], 4.18 µM (active); in assay [4] it was 15.2 µM (active); in assay [5], 3.72 µM (active). The Potency in assay [10] was 2.09 µM (active); in assay [11], 2.35 µM (active); in assay [7], 13.2 µM (active); in assay [12] it was 18.7 µM (active). In addition, in [14], the Potency result was “inactive”.
